From PubChem BioAssay AID1347383 (Zoeller Lab, School of Medicine, Boston University, 2020) come the findings set out here.

Activity calls are given as the source filed them.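 The calls were made as follows: active = cell survival after UV exposure 2 SD above solvent-only control wells at 10 µM, confirmed on one or two repeats; inactive = the rest.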

A short description of the assay: protection of CHO cells from pyrene-fatty acid UV killing, primary screen, phospholipid biosynthesis inhibitor project, ZR-82 cells, Analyticon library, screen 2 (AID 1347383).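 Also: survival reflects blocked phospholipid synthesis cutting uptake of the phototoxic fatty acid; compound and fatty acid exposure 3 h then viability read next day.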 The conditions noted are these: ZR-82 CHO cells, CellTiter Blue, at 10 µM, peroxisome-deficient CHO-K1 variant, with DGAT-1, DGAT-2 and ACAT inhibitors. Background: Alamar Blue is a resazurin reagent that responds to reducing activity.
`O=C1NC(Cc2c[nH]c3ccccc23)C(=O)NC1Cc1ccccc1` (centres undefined): the compound was called inactive. The same measure for `C=C1C=CC(C(C)C)CCC(=C)C(O)CC1` (centres undefined): “inactive”. The same measure for `O=c1c(O)c(-c2ccc(O)cc2)oc2cc(O)cc(O)c12`: “inactive”; for `C[C@]12CC(=O)C3C[C@@]1(O)OC(O2)[C@H]3COC(=O)c1ccccc1`: “inactive”. The same measure for `COc1ccc(C(O)CNC(=O)/C=C/c2ccccc2)cc1` (centres undefined): “inactive”; for `CCC(C)CC(C)/C=C/CCC(O)C(Cc1ccc(O)cc1)NC` (centres undefined): “inactive”. `C[C@@H]1C[C@@H](O)C2[C@@](C)(CO)CCC[C@]2(C)[C@@]1(O)CCc1ccoc1` (some centres undefined): the result was inactive. On to `OC1c2ccccc2-c2c3c(cc4c2C1NCC4)OCO3` (centres undefined), for which the call was inactive. The same measure for `CCC(C)C(=O)Oc1cc(C)ccc1C1(COC(=O)C(C)C)CO1` (centres undefined): “inactive”.

As for `C=C(COC(=O)C(C)C)C1Oc2cc(C(C)=O)ccc2C1OC(=O)C(C)C` (centres undefined), the result was inactive. The same measure for `O=c1c(-c2ccc(O)cc2)coc2cc(O)ccc12`: “inactive”; for `O=C(/C=C/C=C/c1ccc2c(c1)OCO2)N1CCCCC1`: “inactive”. The same measure for `CCC(C)C1NC(=O)C2CCCN2C1=O` (centres undefined): “inactive”. The same measure for `C=C1C(=O)O[C@@H]2C3=C(C)CCC[C@]3(C)CC[C@@]12O`: “inactive”; for `C=CC#Cc1ccc(-c2cccs2)s1`: “inactive”. On to `C=C(C(=O)O)[C@@H]1CC[C@H](C)[C@@H]2CC(=O)C(C)=C2C1`, for which the call was inactive. The same measure for `O=C(O)c1ccc(OC2OC(CO)C(O)C(O)C2O)cc1` (centres undefined): “inactive”; for `CO[C@H]1c2cc(C(C)C)c(O)c(O)c2[C@@]23CCCC(C)(C)C2[C@@H]1OC3=O` (some centres undefined): “inactive”.

Take `C/C=C(/C)C(=O)OC1C(OC2(C)CCC3C(C4C(C)CCC42)C3(C)C)OC(C)C(O)C1O` (centres undefined): the outcome was inactive. The same measure for `COc1cc(/C=C/CO)ccc1OC/C=C(\C)CCC=C(C)C`: “inactive”. The same measure for `O=C1CC(c2ccc(O)cc2)Oc2cc(O)cc(O)c21` (centres undefined): “inactive”; for `COc1cc(O)cc2c1C(=O)CC(c1ccccc1)O2` (centres undefined): “inactive”. On to `O=C(CCc1ccc(O)cc1)c1c(O)cc(O)cc1O`, for which the result was inactive.

With `COc1cc(CCC(=O)O)cc(OC)c1OC`, the call was inactive. `CC(C)=CCc1c(O)cc2oc3cc(C)cc(O)c3c2c1C`: the call was inactive. The same measure for `CC(=O)CCCCCCCCNC(C)=O`: “inactive”; for `CC(=O)OC(C)C(C)(O)C(=O)O[C@@H]1CC[C@]2(C)CC(=O)C(=C(C)C)C[C@H]2[C@]1(C)OC(C)=O` (some centres undefined): “inactive”. On to `CC[C@H]1C(=O)CC2C3CCC4C[C@@H](O)[C@]5(O)C[C@]4(CO5)C3CC[C@@]21C` (some centres undefined), for which the outcome was inactive. The same measure for `O=C(O)C1(O)C[C@@H](O)C(O)[C@H](O)C1` (some centres undefined): “inactive”; for `COc1c(C)c2c(c(O)c1C/C=C(\C)CCCC(C)C(=O)O)C(=O)OC2` (centres undefined): “inactive”; for `CC(C)(O)[C@@H]1Cc2cc3ccc(=O)oc3cc2O1`: “inactive”. The same measure for `O=C(O)/C=C/c1ccc(O[C@@H]2O[C@H](CO)[C@@H](O)[C@H](O)[C@H]2O)cc1`: “inactive”; for `Cc1c(O)cc2c(c1O)C(=O)[C@@H](O)[C@H](c1ccc(O)c(O)c1)O2`: “inactive”; for `CC1(C)CCCC2(C)C(CO)C3CCC2C31` (centres undefined): “inactive”. The same measure for `O=c1c(O)c(-c2ccc(O)cc2O)oc2cc(O)cc(O)c12`: “inactive”.

On to `COc1cc(OC2O[C@H](CO)[C@@H](O)[C@H](O)[C@H]2O)c2c(=O)c(-c3ccc(O)cc3)coc2c1` (some centres undefined), for which the compound was classed as inactive.

Consider `CC1=CC2=C(C=O)C(=O)[C@](C)(O)[C@@H](O)C2=CO1`, for which the call was inactive.

For the compound `C/C=C/C=C/C(=O)N1CC[C@]23c4ccccc4N[C@H]4N(C)c5cccc6c5[C@]42CCN([C@H]6C2OC2(C)C)[C@H]13` (some centres undefined), the outcome was inactive.

Regarding `C/C=C(/C)C(=O)O[C@@H]1C[C@@H](OC(=O)CC(C)C)C2(C)C3C(=O)C=C(C)C2C3C1(C)C` (some centres undefined), the call was inactive.
